This note sets out measurements from PubChem BioAssay AID2613 (National Center for Advancing Translational Sciences (NCATS), 2010).

Results filed as inconclusive are left out. Entries that show only a call come without a potency. The source made the active and inactive calls. Calls follow the shape of the dose curve; as a rule, active = well fitted inhibition curve with a large enough effect; inconclusive = small, poorly fitted or top-dose-only effect; inactive = flat fitted curve, though single readings scatter.

The experiment deals with Lysosomal acid glucosylceramidase (Homo sapiens) (UniProt P04062). Put plainly: qHTS Assay for Inhibitors and Activators of N370S glucocerebrosidase as a Potential Chaperone Treatment of Gaucher Disease: Activity in N370S Spleen Homogenate Using a Red Fluorescent Substrate. Particulars: red fluorogenic substrate; series mostly up to 49.6 µM. An excerpt: NIH Chemical Genomics Center [NCGC]
Lysosomal acid glucosylceramidase (Homo sapiens), sequence (P04062 whole entry N409S): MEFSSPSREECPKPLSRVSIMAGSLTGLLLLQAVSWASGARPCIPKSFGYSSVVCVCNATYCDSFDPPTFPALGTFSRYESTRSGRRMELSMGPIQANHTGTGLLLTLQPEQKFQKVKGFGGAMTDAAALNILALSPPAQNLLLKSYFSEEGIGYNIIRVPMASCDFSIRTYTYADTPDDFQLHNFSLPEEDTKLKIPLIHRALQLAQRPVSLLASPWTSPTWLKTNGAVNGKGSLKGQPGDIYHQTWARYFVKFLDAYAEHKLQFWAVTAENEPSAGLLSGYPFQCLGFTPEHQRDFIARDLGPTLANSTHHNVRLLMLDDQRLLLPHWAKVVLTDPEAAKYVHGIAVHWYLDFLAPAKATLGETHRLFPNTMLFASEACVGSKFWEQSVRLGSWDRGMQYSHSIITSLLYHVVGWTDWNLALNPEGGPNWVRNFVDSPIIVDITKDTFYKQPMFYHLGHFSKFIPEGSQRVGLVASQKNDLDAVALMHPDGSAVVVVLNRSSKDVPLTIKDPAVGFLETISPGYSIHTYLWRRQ
NIH Molecular Libraries Probe Production Centers Network [MLPCN]
Assay Submitter (PI): Wei Zheng
Glucocerebrosidase (GC) catalyzes the hydrolysis of beta-glucocerebroside to glucose and ceramide in lysosomes. Mutations in the glucocerebrosidase gene result in Gaucher disease, an autosomal recessive lysosomal storage disorder. Many of the mutations encountered in patients with Gaucher disease are missense alterations that may cause misfolding, decreased stability and/or mistrafficking of this lysosomal protein. […] These inhibitors include iminosugar analogs and three non-iminosugar inhibitors identified from a previous HTS of 62,000 compounds with the wild type recombinant enzyme. However, the enhancement of enzyme activity by the chaperone action of an enzyme inhibitor must be balanced against the direct inhibition of the enzyme. An enzyme activator could also function as a chaperone by binding to the enzyme and helping to correct its misfolding and mistrafficking. While activators for GC have not yet been identified, they may have better therapeutic potential than inhibitors. Therefore the discovery and development of chemical activators may provide a new strategy for the chaperone therapy.
We have optimized a new assay using N370S mutant GC derived from the spleen of a Gaucher patient. […] In addition, the MLPCN compound library has expanded, which increases the chance of finding new and better probes.
This confirmation assay tests for compound activity in spleen homogenate from a patient homozygous for the N370S mutation using an alternate resorufin-based substrate.
NCGC Assay Protocol Summary:
This is a fluorogenic enzyme assay with resorufin-beta-D-glucopyranoside as the substrate and mutant N370S glucocerebrosidase from human spleen homogenate as the enzyme preparation. Upon the hydrolysis of this fluorogenic substrate, the resulting product, […] which can be detected by a standard fluorescence plate reader. Data were normalized to the controls for basal activity (without enzyme) and 100% activity (with enzyme). The AC50 values were determined from concentration-response data modeled with the standard Hill equation.
Assay buffer: 50 mM citric acid (titrated with potassium phosphate to pH 5.0), 100 mM potassium chloride, 10 mM sodium chloride, 1 mM magnesium chloride, 0.01% Tween-20.
1536-well assay protocol:
(1) Add 2 ul/well of spleen homogenate (27 ug final)
(2) Add 23 nL compounds in DMSO solution. The final titration was 0.5 nM to 58 uM.
(3) Add 2 ul of substrate (1 mM final)
(4) Incubate at 37C for 40 min.
(5) Add 2 ul stop solution (1M NaOH and 1M Glycine mixture, pH 10)
(6) Detect the assay plate in a ViewLux plate reader (PerkinElmer) with Ex=365 nm and Em=440nm.
Keywords: Glucocerebrosidase, beta-glucosidase, Gaucher Disease, pharmacological chaperone, chaperone therapy, high throughput screening, glucocerebrosidase inhibitor, MLSMR, MLSCN, NIH Roadmap, qHTS and NCGC
(In general: In qHTS, concentration-response curves come from the screen itself.)
For `Cc1ccc(C)c(N2CCN(C(=O)CCC(=O)Nc3ccc4nc(N5CCOCC5)cc(C)c4c3)CC2)c1`, the Potency was 15.8 µM (active). Then `COc1ccccc1C(=O)COC(=O)c1ccccc1OCC(=O)Nc1ccc(SC(F)F)cc1`, with “inactive”; and `COc1cccc(NC(=S)N(CCCN2CCOCC2)Cc2cn(C)c3ccccc23)c1`, with 4.47 µM (active); and `O=c1cc(N2CCCCC2)c(-c2ccccc2)nn1Cc1c(Cl)cccc1Cl`, with “inactive”.

Take `Cc1ccc(Cl)cc1NC(=O)c1ccccc1OCC(=O)Nc1ccc(Cl)cc1`: the Potency result was “inactive”. As for `COc1ccc(Nc2nc(-c3cccs3)nc3ccccc23)cc1`, the Potency is 2.51 µM (active). Then `O=C(COc1ccccc1C(=O)c1cnn(-c2ccccc2)c1)Nc1ccccc1`, with “inactive”; and `Cc1ccc(NC(=O)COc2ccccc2C(=O)Nc2ccccc2)cc1Cl`, with “inactive”; and `O=C(COc1ccccc1[N+](=O)[O-])Nc1ccc(Br)cc1`, with “inactive”. Consider `Cc1cc(C)n2ncc(C(=O)Nc3cccc(O)c3)c2n1`, for which the Potency entry is “inactive”. Then `COc1cccc(CN(C)c2nc(-c3cccs3)nc3ccccc23)c1`, with 2.51 µM (active); and `COc1ccccc1NC(=O)COc1ccccc1C(=O)Nc1ccccc1`, with “inactive”; and `CC(C)(C)C(=O)OCCNc1nc(-c2ccccc2)nc2ccccc12`, with 3.98 µM (active). On to `Cc1cc(N2CCN(c3ncccn3)CC2)nc2ccc(NC(=O)C3CCC(C)CC3)cc12` (stereo not given), for which the Potency was 5.01 µM (active). For `COc1cccc(NC(=O)CSc2nc3ccccc3c(=O)n2Cc2cccs2)c1` the value was “inactive”; for `CCc1ccc(NC(=O)c2cnn3c(C(F)F)cc(C)nc23)cc1`, “inactive”; for `CC1CC(C)CN(C(=O)CSc2nc(Cc3cccs3)nc3ccccc23)C1` (stereo not given), “inactive”.

Take `CCOc1ccc(N(CC(=O)Nc2ccc(C)cc2)S(=O)(=O)c2c(C)[nH]c(=O)[nH]c2=O)cc1`: the Potency is 12.6 µM (active). With `Clc1ccccc1-c1nccc(NCc2ccccc2)n1`, the Potency is 3.55 µM (active). Regarding `Cc1cccc(/C=N/NC(=O)NC23CC4CC(CC(C4)C2)C3)n1`, the Potency result is “inactive”. Turning to `Cc1cc(Nc2cccc(Cl)c2)nc2ccc(NC(=O)C3CCC(C)CC3)cc12` (stereo not given), the Potency result was “inactive”. `COc1cc2c(cc1NC(=O)COC(=O)[C@@H](NC(=O)c1ccccc1)C(C)C)oc1ccccc12`: the Potency entry is “inactive”. Turning to `COc1cc(OC)cc(C(=O)N[C@H](C(=O)OCC(=O)Nc2cccc(F)c2)C(C)C)c1`, the Potency entry is “inactive”.

Consider `Cc1cc(N2CCC(C)CC2)nc2ccc(NC(=O)C3CCC(C)CC3)cc12` (stereo not given), for which the Potency was 11.2 µM (active). As for `O=C(CSc1nccc(-c2cccs2)n1)Nc1cccc(Cl)c1`, the Potency result was “inactive”. Then `CCCNC(=O)COC(=O)c1ccccc1OCC(=O)Nc1ccc(Br)cc1`, with “inactive”; and `O=C(Nc1cc(Br)ccc1O)c1cnn2c(C(F)F)cc(C3CC3)nc12`, with “inactive”. With `CCN(CC)c1ccc(C(=O)Nc2ccc3nc(N4CCOCC4)cc(C)c3c2)cc1`, the Potency was 15.8 µM (active). With `CCC(C)NC(=O)COC(=O)c1ccccc1OCC(=O)Nc1ccc(Br)cc1` (stereo not given), the Potency result is “inactive”. Then `CCC(C)c1ccc(NC(=O)c2cnn3c(C(F)F)cc(C)nc23)cc1` (stereo not given), with “inactive”; and `CCOc1ccccc1NC(=O)CN(c1ccc(C)cc1)S(=O)(=O)c1c(C)noc1C`, with “inactive”; and `O=C(Nc1ccccc1)c1ccc(NS(=O)(=O)c2ccccc2)cc1`, with “inactive”. Regarding `Cc1cc(N2CCOCC2)nc2ccc(NC(=O)CCC3CCCC3)cc12`, the Potency is 15.8 µM (active).

On to `CCc1cc(C(=O)N/N=C/c2c(C)[nH]c3ccccc23)cs1`, for which the Potency entry is “inactive”. With `COc1ccccc1OCC(=O)Nc1oc(-c2ccccc2)c(-c2ccccc2)c1C#N`, the Potency result was “inactive”.

Turning to `Cc1cc(C)n2ncc(C(=O)Nc3ccc(Cl)c(Cl)c3)c2n1`, the Potency entry was “inactive”. `COc1cc(OC)c2c(N)c(C#N)c(C(F)(F)C(F)(F)F)nc2c1`: the Potency entry was “inactive”.

Turning to `CC(=O)Nc1ccc(NC(=O)COc2ccccc2C(=O)Nc2cccc(Cl)c2Cl)cc1`, the Potency result is “inactive”. With `Cc1cc(N2CCOCC2)nc2ccc(NC(=O)c3ccco3)cc12`, the Potency entry is “inactive”. For `Cc1cc(C)cc(N(CC(=O)NC2CCCCCC2)S(=O)(=O)c2c(C)[nH]c(=O)[nH]c2=O)c1` the value was 0.794 µM (active).
